# Publication PMC5540273 (PLoS ONE, 2017)
# “And” between values parts separate entries of the source, which are not always exact repeats. Equal values may be shown once. Read-outs that look alike come from different tables or passages of the source.
# Columns and labels:
# Conditions in all cases: concentration: 1 μM, replicates: in singlicate, n = 1
# CHEK1 = test system: CHEK1
# CHEK2 = test system: CHEK2
# CIT = test system: CIT
# CLK1 = test system: CLK1
# CLK2 = test system: CLK2
# CLK3 = test system: CLK3
# CLK4 = test system: CLK4
# CSF1R-autoinhibited = test system: CSF1R-autoinhibited
# CSF1R = test system: CSF1R
# CSK = test system: CSK
# 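Note: KINOMEscan kinase panel screen.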
Compound,%Inh (CHEK1),%Inh (CHEK2),%Inh (CIT),%Inh (CLK1),%Inh (CLK2),%Inh (CLK3),%Inh (CLK4),%Inh (CSF1R-autoinhibited),%Inh (CSF1R),%Inh (CSK),%Inh (CHEK1; 1 µM),%Inh (CHEK2; 1 µM),%Inh (CIT; 1 µM),%Inh (CLK1; 1 µM),%Inh (CLK3; 1 µM),%Inh (CLK4; 1 µM),%Inh (CSF1R-autoinhibited; 1 µM),%Inh (CSF1R; 1 µM),%Inh (CSK; 1 µM),%Inh (CLK2; 1 µM)
Cc1cccc(Cn2ccn3c(=O)cc(N4CCOCC4)nc23)c1 [GSK2297542],13%,4%,23%,50%,20%,58%,45%,8%,11%,55%,,,,,,,,,,
Fc1ccc(-c2ncn(CCCN3CCOCC3)c2-c2ccccn2)cc1 [SB-211742],0%,0%,8%,8%,8%,3%,0%,0%,0%,0%,,,,,,,,,,
c1ccc(-c2n[nH]cc2-c2ccnc3ccccc23)nc1 [GW271431],5%,0%,41%,28%,7%,55%,20%,11%,6%,0%,,,,,,,,,,
N#Cc1ccc(-c2cc(-c3c[nH]nc3-c3ccccn3)ccn2)cc1 [GW693028],0%,0%,35%,22%,8%,0%,38%,0%,20%,0%,,,,,,,,,,
O=C(c1ccc(-c2cc(-c3c[nH]nc3-c3ccccn3)ccn2)cc1)N1CCOCC1 [GW812171],0%,0%,0%,0%,0%,0%,0%,12%,16%,51%,,,,,,,,,,
NS(=O)(=O)c1cccc(-c2ccc3ncc(N4CCOCC4)nc3c2)c1 [GSK1535721],0%,37%,7%,11%,12%,0%,18%,8%,0%,0%,,,,,,,,,,
O=c1cc(N2CCOCC2)nc2n(Cc3cccc(Cl)c3Cl)c(C3CC3)nn12 [GSK2358994],15%,0%,0%,27%,25%,14%,0%,0%,0%,8%,,,,,,,,,,
Fc1ccc(-c2nn3c(OCC(F)(F)F)cccc3c2-c2ccncc2)cc1 [GW514784],0%,30%,99.1%,2%,0%,0%,0%,36%,0%,0%,,,,,,,,,,
O=C(NCCNc1ccnc(Nc2ccc(F)cc2)n1)c1cc2ccccc2s1 [GSK1379874],2%,0%,22%,29%,0%,26%,37%,8%,0%,0%,,,,,,,,,,
CCc1ccnc(/C=C/c2n[nH]c3cc(Sc4ccccc4C(=O)NC)ccc23)c1,0%,8%,0%,0%,0%,0%,0%,66%,99.9%,12%,,,,,,,,,,
Cc1cccc(-c2nc(-c3ccc(S(C)(=O)=O)cc3)sc2-c2ccncc2)c1,0%,1%,9%,0%,0%,0%,11%,0%,9%,8%,,,,,,,,,,
[2H]C([2H])(c1cccc(C(F)(F)F)c1C)n1ccn2c(=O)nc(N3CCOCC3)cc12 [GSK2336394],0%,0%,11%,20%,0%,14%,12%,0%,0%,0%,,,,,,,,,,
COc1cc2c(cc1OCCN1CCN(C)CC1)ncc1c3ccc(C#N)cc3[nH]c21,83%,45%,99.2%,96.7%,86%,25%,92.6%,99.3%,49%,0%,,,,,,,,,,
Cc1cn2c(=O)cc(N3CCOCC3)nc2n1Cc1cccc(Cl)c1Cl [GSK2334006],25%,0%,17%,35%,0%,11%,26%,0%,5%,0%,,,,,,,,,,
CC(C)(CN)c1nc(-c2ccc(Cl)c(O)c2)c(-c2ccncc2)[nH]1.O=C(O)C(F)(F)F [SB-477794],,,,,0%,,,,,,20% and 10%,41% and 59%,100% and 99.4%,14% and 3%,1% and 11%,6% and 11%,12% and 52%,50% and 43%,44% and 28%,
Cc1nnc(-c2ccc3occ(-c4ccc(C(C)O)cc4)c3c2)o1 (stereo not drawn),13%,15%,11%,31%,2%,6%,33%,6%,1%,3%,,,,,,,,,,
COCCNC(=O)c1ccc(-c2cc(C(=O)NC3CC3)cc(F)c2C)cc1 [GW868318],9%,19%,1%,18%,24%,37%,10%,5%,19%,13%,,,,,,,,,,

Compound,%Inh (CHEK1),%Inh (CHEK2),%Inh (CIT),%Inh (CLK1),%Inh (CLK2),%Inh (CLK3),%Inh (CLK4),%Inh (CSF1R-autoinhibited),%Inh (CSF1R),%Inh (CSK),%Inh (CHEK1; 1 µM),%Inh (CHEK2; 1 µM),%Inh (CIT; 1 µM),%Inh (CLK1; 1 µM),%Inh (CLK3; 1 µM),%Inh (CLK4; 1 µM),%Inh (CSF1R-autoinhibited; 1 µM),%Inh (CSF1R; 1 µM),%Inh (CSK; 1 µM),%Inh (CLK2; 1 µM)
Cc1cccc(-c2nc(Nc3ccc4ncsc4c3)c3ccccc3n2)n1 [GW867588],0%,7%,13%,1%,9%,0%,0%,4%,0%,3%,,,,,,,,,,
O=C(NCCNc1ccnc(Nc2ccc(F)cc2)n1)Nc1ccccc1F [GSK1379880],11%,0%,47%,24%,0%,2%,0%,0%,9%,0%,,,,,,,,,,
NS(=O)(=O)c1cccc(-c2ccc3nccc(-c4cccc(S(N)(=O)=O)c4)c3c2)c1 [GW867253],0%,0%,0%,0%,25%,0%,1%,0%,0%,0%,,,,,,,,,,
Nc1nc(-c2ccc3c(N)n[nH]c3c2)cc(N2CCCC2)n1 [GSK2227430],9%,0%,0%,26%,1%,0%,36%,0%,2%,0%,,,,,,,,,,
O=C(NOCC1CC1)c1ccc(F)c(F)c1Nc1ccc(I)cc1Cl,0%,21%,0%,0%,3%,0%,0%,0%,0%,0%,,,,,,,,,,
COc1ccc(Nc2ncc(C#N)c(Nc3ccccc3C(N)=O)n2)cc1N1CCN(C)CC1.Cl [GSK1558669],100%,78%,69%,99.8%,99.3%,85%,99.7%,67%,99.9%,85%,,,,,,,,,,
COc1ccc(S(=O)(=O)NC2CCN(c3cc(C)nc(Nc4cccc(C#N)c4)n3)CC2)cc1.O=C(O)C(F)(F)F [GSK1653539],0%,14%,0%,20%,0%,56%,3%,0%,1%,0%,,,,,,,,,,
NCCNS(=O)(=O)c1ccc(-c2ccnc3[nH]ccc23)cc1 [GSK977617],,,,,,,,,,0%,8% and 21%,72% and 63%,65% and 48%,95.5% and 95.4%,64% and 83%,97.7% and 96%,11% and 0%,46% and 19%,,94.8% and 95.5%
O=C(NCCCN1CCOCC1)c1cccc(Nc2nccc(Nc3ccc(Oc4ccccc4)cc3)n2)c1 [GW663929],9%,40%,9%,22%,28%,0%,11%,9%,33%,88%,,,,,,,,,,
COc1ccc(Nc2nccc(N3CCC(NC(=O)Nc4cc(C)ccc4C)C3)n2)cc1 (stereo not drawn) [GSK1379741],0%,0%,5%,14%,0%,0%,0%,0%,4%,0%,,,,,,,,,,
NS(=O)(=O)CCc1cccc(Nc2nccc(-c3c(-c4cccc(NC(=O)c5c(F)cccc5F)c4)nn4ccccc34)n2)c1 [GSK336735],4%,0%,53%,27%,10%,100%,21%,21%,99.7%,97.5%,,,,,,,,,,
Cc1ccc(C(=O)NCC(N)=O)cc1-n1c(C)cc(OCc2ccc(F)cc2F)c(Br)c1=O,17%,9%,8%,0%,0%,3%,12%,0%,16%,0%,,,,,,,,,,
O=C1NC(=O)C(N2CCc3ccccc32)=C1c1cccc(Cl)c1 [SB-408010],0%,7%,0%,0%,0%,0%,21%,16%,0%,11%,,,,,,,,,,
CNc1ncnc2[nH]ncc12 [SKF-18355],0%,0%,9%,19%,8%,9%,0%,0%,0%,0%,,,,,,,,,,
CN1c2ccc(NCc3ccc(F)cc3)cc2-c2c(cnn2C)S1(=O)=O,0%,0%,0%,0%,0%,0%,0%,1%,0%,0%,,,,,,,,,,
COc1cc2c(cc1OC[C@@H](O)CO)ncc1c3ccc(C#N)cc3[nH]c21,7%,48%,94.8%,89%,88%,2%,89%,96.6%,44%,1%,,,,,,,,,,
